Source: PubChem BioAssay (NMMLSC)
RGS4-Gao reg – human RGS4-Galphao interaction regulation; P09471; Multiplexed bead flow cytometry, RGS4-Galphao binding; actives lie on both sides; binding response (% of control), % at 10 µM; hit rate 0.33% among 220,000; AID 1415; in the data active = binding response below about 49% or above about 150%; inactive = in between;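 also: fluorescent Galphao activated with aluminum fluoride binding bead-coupled RGS4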
Target sequence (P09471 whole entry, looked up): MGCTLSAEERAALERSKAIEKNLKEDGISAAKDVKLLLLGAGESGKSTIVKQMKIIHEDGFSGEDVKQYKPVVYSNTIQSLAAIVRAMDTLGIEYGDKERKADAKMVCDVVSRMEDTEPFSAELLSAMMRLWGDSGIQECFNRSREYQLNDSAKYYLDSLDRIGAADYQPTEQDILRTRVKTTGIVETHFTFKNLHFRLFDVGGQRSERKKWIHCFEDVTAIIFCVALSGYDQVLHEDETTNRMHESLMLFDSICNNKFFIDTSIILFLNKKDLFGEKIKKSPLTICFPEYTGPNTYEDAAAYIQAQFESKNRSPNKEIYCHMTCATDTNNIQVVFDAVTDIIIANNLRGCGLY
GSH fluor – compound fluoresces at 488/530 nm on GSH beads. fluorescence (KMESF) at 10 µM. GSH beads flow cytometry, compound fluorescence 488/530 nm; stronger effect = higher value. AID 1776. hit rate 0.25% among 190,000; in the data active = fluorescence above about 89;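 also: glutathione beads carrying GST-tagged Bcl family fusion proteins plus one bare bead set; values are compound well signal with DMSO vehicle wells as background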
RGS16-Gao HTS – modulates binding between human RGS16 and Galphao | hit rate 0.38% among 220,000 | binding response (% of control), % at 10 µM | bead-based flow cytometry RGS16-Galphao binding, fluorescence; actives lie on both sides | O15492+P09471 | AID 1441;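 also: Galphao activated by GDP with aluminum fluoride before binding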
RGS7-Gao reg – human RGS7-Galphao interaction regulation | Multiplexed bead flow cytometry, RGS7-Galphao binding; actives lie on both sides | hit rate 0.35% among 220,000 | binding response (% of control), % at 10 µM | AID 1439 | P09471; in the data active = binding response below about 49% or above about 150%; inconclusive = no clear call, values can overlap the other calls; inactive = in between;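 also: fluorescent Galphao held in activated GDP-AlF4 state binding bead-coupled RGS7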
Avidin fluor – compound fluoresces at 488/530 nm on avidin beads; hit rate 0.38% among 220,000; compound fluorescence 488/530 nm, flow cytometry; stronger effect = higher value; fluorescence (KMESF) at 10 µM; in the data active = fluorescence above about 47
RGS8-Gao reg – regulators of human RGS8-Galphao interaction; response (percent of control binding), % at 10 µM; multiplexed bead flow cytometry, RGS8-Galphao binding; actives lie on both sides; hit rate 0.34% among 220,000; AID 1423; in the data active = response below about 60% or above about 140%; inactive = in between;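 also: Galphao activated as the GDP aluminium fluoride complex binding bead-coupled RGS8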
RGS-Gao – regulators of human RGS4-Galphao interaction. shares compounds with RGS16-Gao HTS. multiplexed bead flow cytometry, RGS–Galpha-o binding. RGS4–Galpha-o binding response, % at 10 µM. hit rate 99% among 1,600;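 also: fluorescently labeled Galpha-o bound to GDP with aluminium fluoride binding biotinylated RGS beads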
Avidin counter – counter-screen: compounds disrupting biotin binding to avidin beads. shares compounds with RGS16-Gao HTS. streptavidin beads, fluorescein-biotin binding, flow cytometry. inhibition, % at 10 µM. 1,700 tested, under 10 active;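 active = inhibition above 50%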;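 also: median green fluorescence of gated singlet beads compared with DMSO control wells; 0% = DMSO wells and 100% = complete loss of bead fluorescence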
RGS8-Gao confirm – confirmation of regulators of human RGS8-Galphao interaction | shares compounds with RGS16-Gao HTS | bead-based flow cytometry RGS8-Galphao binding, fluorescence; actives lie on both sides | binding response (% of control), % at 10 µM | hit rate 3% among 1,700; in the data active = binding response below about 72% or above about 130%; inactive = in between;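 also: Galphao activated as GDP AlF4 complex before binding bead RGS8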
RGS7-Gao single – confirmation of regulators of human RGS7-Galphao interaction; shares compounds with RGS16-Gao HTS; bead-based flow cytometry RGS7-Galphao binding; actives lie on both sides; response (percent of control binding), % at 10 µM; hit rate 7.8% among 1,700; AID 1837; in the data active = response below about 75% or above about 130%; inactive = in between;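 also: fluorescent Galphao activated with GDP and aluminum fluoride binding bead-coupled RGS7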
RGS16-Gao conf – RGS16-Galphao interaction regulation, single point confirmation | shares compounds with RGS16-Gao HTS | bead-based flow cytometry, RGS16-Galphao binding; actives lie on both sides | response (% of control binding), % at 10 µM | hit rate 4% among 1,700; in the data active = response below about 74% or above about 130%; inactive = in between;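 also: Galphao activated as the GDP aluminium fluoride complex binding bead-coupled RGS16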
RGS4-Gao confirm – confirmation of regulators of human RGS4-Galphao interaction; AID 1840; shares compounds with RGS16-Gao HTS; hit rate 4% among 1,700; RGS4-Galphao binding, multiplexed bead flow cytometry; actives lie on both sides; binding response (% of control), % at 10 µM; in the data active = binding response below about 74% or above about 130%; inactive = in between
RGS19-Gao single – confirmation of regulators of human RGS19-Galphao interaction; response (percent of control binding), % at 10 µM; AID 1841; hit rate 5% among 1,700; bead-based flow cytometry RGS19-Galphao binding; actives lie on both sides; shares compounds with RGS16-Gao HTS; in the data active = response below about 50% or above about 160%; inactive = in between;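 also: 100% = no compound control and 0% = blank background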
Target sequence (P09471 whole entry, looked up): as above
Target sequence (P49795 whole entry, looked up): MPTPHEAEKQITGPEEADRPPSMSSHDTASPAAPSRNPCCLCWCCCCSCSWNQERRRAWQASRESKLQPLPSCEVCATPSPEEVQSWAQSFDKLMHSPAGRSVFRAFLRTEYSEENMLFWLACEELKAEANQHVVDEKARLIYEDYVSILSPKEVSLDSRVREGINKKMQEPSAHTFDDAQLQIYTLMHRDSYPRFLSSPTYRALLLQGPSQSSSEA
An asterisk follows results filed as active; [ ] = remark or other dose. This is a sample that favours compounds with a hit; in the whole collection about 1.2% have one here. Unless noted, no rule for the calls is given here.

COc1cccc(C2c3c(oc4cc(C)c(C)cc4c3=O)C(=O)N2CCCN(C)C)c1 (configuration not stated) was read as RGS4-Gao reg 122, GSH fluor 12, RGS16-Gao HTS 106, RGS7-Gao reg 263*[activator], Avidin fluor 117*, RGS8-Gao reg 96 and RGS-Gao 122*.
CCN(CC)c1ccc(NC(=O)Nc2cccc(C(C)=O)c2)cc1 was read as RGS4-Gao reg -7.5*, GSH fluor 36, RGS16-Gao HTS -17*, RGS7-Gao reg -3.4*, Avidin fluor -5, RGS8-Gao reg 5.3*, Avidin counter 1, RGS8-Gao confirm 97, RGS7-Gao single 94, RGS16-Gao conf 97, RGS4-Gao confirm 92 and RGS19-Gao single 96.
`C=CCN(CC=C)C(=S)NC(=O)Cc1cccc2ccccc12` gave RGS4-Gao reg 100, GSH fluor 25, RGS16-Gao HTS 103, RGS7-Gao reg 99, Avidin fluor 13 and RGS8-Gao reg 100.
Screening COCCN1Cc2cccc(C(=O)NCc3ccccn3)c2C1=O returned RGS4-Gao reg 106, GSH fluor 14, RGS16-Gao HTS 120, RGS7-Gao reg 111, Avidin fluor 13 and RGS8-Gao reg 109.
`O=C(NC(Cc1ccccc1)C(=O)NCc1ccccn1)c1ccco1` (configuration not stated) gave GSH fluor 29, Avidin counter -1, RGS8-Gao confirm 100, RGS7-Gao single 100, RGS16-Gao conf 101, RGS4-Gao confirm 101 and RGS19-Gao single 81.
For CCN(CC)c1ccc(N2C(=O)/C(=C\c3cccs3)SC2=S)cc1 the results were GSH fluor 27, Avidin counter 1, RGS8-Gao confirm 95, RGS7-Gao single 90, RGS16-Gao conf 93, RGS4-Gao confirm 93 and RGS19-Gao single 109.
CCOC(=O)N1CCC(NC(=O)c2cccnc2SC)CC1 was read as GSH fluor 17, Avidin counter 1, RGS8-Gao confirm 101, RGS7-Gao single 100, RGS16-Gao conf 103, RGS4-Gao confirm 102 and RGS19-Gao single 111.
CSC1=NC(=O)/C(=C\c2cccc3ccccc23)S1 was read as RGS4-Gao reg 124, GSH fluor 11, RGS16-Gao HTS 113, RGS7-Gao reg 223*[activator], Avidin fluor 200*, RGS8-Gao reg 97, RGS-Gao 124*, Avidin counter -1, RGS8-Gao confirm 101, RGS7-Gao single 98, RGS16-Gao conf 99, RGS4-Gao confirm 97 and RGS19-Gao single 95.
`O=S(=O)(c1ccc(F)cc1)N1CCC(N2CCCC2)CC1` gave RGS4-Gao reg 107, GSH fluor 22, RGS16-Gao HTS 109, RGS7-Gao reg 163*[activator], Avidin fluor 88*, RGS8-Gao reg 102 and RGS-Gao 107*.
For COc1ccc(C(=O)NC(=S)Nc2ccc3oc(=O)ccc3c2)cc1OC the results were RGS4-Gao reg 121, GSH fluor 18, RGS16-Gao HTS 243*[activator], RGS7-Gao reg 116, Avidin fluor 4, RGS8-Gao reg 138, RGS-Gao 121*, Avidin counter -2, RGS8-Gao confirm 106, RGS7-Gao single 108, RGS16-Gao conf 107, RGS4-Gao confirm 108 and RGS19-Gao single 106.
`Cc1ccc(S(=O)(=O)N2CCN(S(=O)(=O)c3ccc4c(c3)OCCO4)CC2)cc1` gave RGS4-Gao reg 55, GSH fluor 24, RGS16-Gao HTS 50, RGS7-Gao reg 52, Avidin fluor 8, RGS8-Gao reg 58*, RGS-Gao 55*, Avidin counter -2, RGS8-Gao confirm 100, RGS7-Gao single 103, RGS16-Gao conf 104, RGS4-Gao confirm 105 and RGS19-Gao single 105.
O=C(N/N=C/c1ccccn1)c1cccc(S(=O)(=O)N2CCCC2)c1 was read as RGS4-Gao reg 97, RGS16-Gao HTS 99, RGS7-Gao reg inconclusive, Avidin fluor 13 and RGS8-Gao reg 100.
CCCn1c(N)nc2ccccc21 was read as RGS4-Gao reg 115, GSH fluor 14, RGS16-Gao HTS 369, RGS7-Gao reg 115, Avidin fluor 8, RGS8-Gao reg 144*[activator], RGS-Gao 115*, Avidin counter 2, RGS8-Gao confirm 104, RGS7-Gao single 104, RGS16-Gao conf 109, RGS4-Gao confirm 104 and RGS19-Gao single 104.
For CCCCn1c(-c2csc(C(C)C)c2)n[nH]c1=S the results were RGS4-Gao reg 99, GSH fluor 5, RGS16-Gao HTS 38, RGS7-Gao reg 100, Avidin fluor 2, RGS8-Gao reg 76, Avidin counter -1, RGS8-Gao confirm 102, RGS7-Gao single 109, RGS16-Gao conf 104, RGS4-Gao confirm 102 and RGS19-Gao single 101.
For COc1cccc(OC)c1OCCCN1CCOCC1 the results were RGS4-Gao reg 102, GSH fluor 16, RGS16-Gao HTS 104, RGS7-Gao reg 99, Avidin fluor 11 and RGS8-Gao reg 101.
Screening CC1CCN(c2ccccc2N)CC1 returned RGS4-Gao reg 163*[activator], GSH fluor 33, RGS16-Gao HTS 167, RGS7-Gao reg 153*[activator], Avidin fluor 5, RGS8-Gao reg 131, Avidin counter 1, RGS8-Gao confirm 91, RGS7-Gao single 83, RGS16-Gao conf 85, RGS4-Gao confirm 88 and RGS19-Gao single 48*.
